# Source: PubChem BioAssay
# A selection: hits, their analogues and other compounds. The true share with any hit is near 21%.
# TDP1 cell CPT: qHTS for Inhibitors of human tyrosyl-DNA phosphodiesterase 1 (TDP1): qHTS in cells in presence of CPT; hit rate 12% among 420,000; chicken DT40 Tdp1-/-;hTDP1 cells + 20 nM CPT, ATP luminescence, 48 h; Potency, µM (series often up to 46.2 µM), without a hit: at the highest dose activity change, negative = growth inhibition, most hits filed as inhibitors; further: potency means the concentration at half of the fitted maximal effect; nearly all actives have a fitted effect of over 55% in size
#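 Cell growth measured by CellTiter-Glo luminescence after a minimum 48 h, 37 C compound exposure with 20 nM CPT in Tdp1-knockout DT40 cells stably expressing hTDP1, seeded 400/well; qHTS titration format.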
# ELG1 repair inh: qHTS screen for small molecules that inhibit ELG1-dependent DNA repair in human embryonic kidney (HEK293T) cells expressing luciferase-tagged ELG1 | hit rate 2.3% among 330,000 | Potency, µM (doses to about 46.1 µM), inactives show at the highest dose activity change, negative = inhibition, actives largely listed as inhibitors | HEK293T ELG1-luciferase reporter, luminescence, 16 h; DNA damage induced by 5-fluorouridine | AID 504467, 2011; further: potency means the concentration at half of the fitted maximal effect; nearly all actives have a fitted effect of over 55% in size
#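 Step one: seed 2,000 cells per well. Step two: pin-transfer compound or DMSO alongside 5-fluorouridine. Step three: incubate 16 hr, 37 °C, 5% CO2. Step four: add ONE-Glo, wait 30 min, read luminescence.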
# TDP1 cell noCPT: qHTS for Inhibitors of human tyrosyl-DNA phosphodiesterase 1 (TDP1): qHTS in cells in absence of CPT | AID 686978, 2013 | Potency, µM (doses to about 46.2 µM), for inactives: top-dose activity change, negative = growth inhibition, usual class: inhibitors | DT40 Tdp1-/- hTDP1 cells, no CPT, ATP luminescence, 48 h | hit rate 15% among 420,000; further: potency means the concentration at half of the fitted maximal effect; nearly all actives have a fitted effect of over 55% in size
#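 DT40 Tdp1-/-;hTDP1 cells, no CPT (DMSO vehicle only), 400 cells/well; compounds pin-transferred; ≥48 hr, 37 °C; CellTiter-Glo 30 min RT dark, luminescence read.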
# RORg inh: qHTS for inhibitors of ROR gamma transcriptional activity; Drosophila S2 Gal4-RORgamma UAS-luciferase reporter, 20 h; hit rate 5.4% among 310,000; Potency, µM (series often up to 53.6 µM), for inactives: top-dose activity change, negative = inhibition, actives largely listed as inhibitors; AID 2551, 2010; further: potency means the concentration at half of the fitted maximal effect; nearly all actives have a fitted effect of over 60% in size
# Target sequence (P51450 whole entry, looked up, the tested form may be a part): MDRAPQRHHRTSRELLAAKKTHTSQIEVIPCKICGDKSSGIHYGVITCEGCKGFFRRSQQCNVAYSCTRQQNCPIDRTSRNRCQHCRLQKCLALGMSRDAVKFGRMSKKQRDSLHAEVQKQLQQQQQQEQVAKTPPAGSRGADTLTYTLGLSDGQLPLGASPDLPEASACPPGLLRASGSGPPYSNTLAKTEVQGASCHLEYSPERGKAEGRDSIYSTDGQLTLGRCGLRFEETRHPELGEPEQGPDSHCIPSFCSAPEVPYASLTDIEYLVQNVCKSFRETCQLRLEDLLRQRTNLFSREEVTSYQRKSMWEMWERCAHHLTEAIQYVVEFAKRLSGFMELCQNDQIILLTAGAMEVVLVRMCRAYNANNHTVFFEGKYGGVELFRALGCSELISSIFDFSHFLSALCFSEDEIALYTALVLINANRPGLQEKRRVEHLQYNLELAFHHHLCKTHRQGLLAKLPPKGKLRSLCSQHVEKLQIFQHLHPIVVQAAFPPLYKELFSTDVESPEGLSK
#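 ROR gamma transcriptional activity was tracked as Gal4-UAS luciferase output in stably transfected Drosophila Schneider cells, with compound added 1 hr before 700 uM copper sulfate induction and a 20 hr ambient-temperature incubation.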
# VP16 counter: VP16 counterscreen qHTS for inhibitors of ROR gamma transcriptional activity; Drosophila S2 Gal4-VP16 UAS-luciferase, luminescence, 20 h; Potency, µM (doses to about 53.6 µM), without a hit: at the highest dose activity, negative = inhibition, most hits filed as inhibitors; hit rate 3.5% among 310,000; AID 2546, 2010;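 further: Gal4-VP16 expression switched on by copper sulfate through the metallothionein promoter; potency means the concentration at half of the fitted maximal effect; nearly all actives have a fitted effect of over 50% in size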
# IL1B secr inh: qHTS for Inhibitors of Inflammasome Signaling: IL-1-beta AlphaLISA Primary Screen; THP-1 LPS/ATP IL-1B secretion, AlphaLISA, 16 h; hits give low values; activity change, % at 57.5 µM; hit rate 4.7% among 360,000; AID 743279, 2014; in the data active means activity change below about -50%; inconclusive means mostly about -30% to -49%
#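 Secreted IL-1B measured by AlphaLISA bead assay after 16 h compound exposure of THP-1 cells; compounds (final up to 57.5 uM) added 1 h before LPS (250 ng/mL) and ATP (1.25 mM) stimulation; lower signal means less secretion.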
# * = called active by the depositor; ? = inconclusive; · = not tested or not shown; [ ] = dose if it differs, or a comment. Unless noted, the call rests on the fitted dose curve; in most records, active means well fitted curve in the direction sought with a large enough effect; inconclusive means small, poorly fitted or top-dose-only effect, or another doubt; inactive means no such curve, though single readings can be large; an effect the other way counts as inactive or inconclusive. On the % scale 0 is the no-effect control and ±100 the full control effect.
SMILES,TDP1 cell CPT,ELG1 repair inh,TDP1 cell noCPT,RORg inh,VP16 counter,IL1B secr inh
COc1ccc(NC(=S)Nc2cccc3cnccc23)cc1,0%,-25%,-13%,-32%,1%,13
COc1ccc(-n2c(-c3ccco3)nc3c(cnn3-c3ccc(C)cc3)c2=O)cc1,12µM*,?,12µM*,?,1%,-7
CCCCN1CC(c2nc3ccccc3n2CCCCOc2cccc(C)c2C)CC1=O (centres undefined),?,·,21µM*,·,·,·
COc1ccc2c(c1)O[C@H](c1ccc3c(c1)OCO3)[C@@H](OC(=O)NCc1ccco1)C2=O,·,·,·,?,-14%,·
Cc1cc(C)nc(/N=C(\N)Nc2ccc(SC(F)F)cc2)n1,13µM*,?,12µM*,45%,?,0
CC(=O)N1c2ccccc2-c2nc3ccccc3n2C1C (centres undefined),1%,12%,-6%,-4%,1%,0
CC(=O)c1ccc(OCc2cc(C(=O)N3CCN(c4ccccc4)CC3C)no2)cc1 (centres undefined),?,?,18µM*,5%,?,?
O=C(c1ccc[nH]1)N1O[C@@H]2C=C[C@H]1C2,2%,10%,-11%,·,·,14
Cc1ccc(COc2ccc(/C=N/O)cc2)cc1,-29%,?,?,8.9µM*,?,-9
CC(NC(=S)Nc1ccc(OC(F)F)cc1OC(F)F)C(C)(C)C (centres undefined),?,1%,?,7.9µM*,16µM*,-91*
Cc1nc(Sc2ccccc2)c(C#N)c(C)c1[N+](=O)[O-],?,?,16µM*,-30%,4%,·
CCOc1ccc(S(=O)(=O)N2CCN(C(=O)c3cc4c(s3)CCCC4)CC2)cc1,16µM*,?,?,?,-5%,-3
COc1ccc2c(c1)C(=O)[C@H](OC(=O)Nc1cc(OC)c(OC)c(OC)c1)[C@@H](c1ccc(OC)c(Br)c1)O2,·,·,·,-9%,-1%,·
Cc1csc(NC(=O)Nc2ccc(Cl)cc2)n1,-26%,?,-22%,18%,20%,-8
COc1ccc(/C=N/NC(=O)c2nn(C)cc2Br)cc1CSCc1ccco1,?,-16%,?,2%,-13%,0
COCc1cc(CN2CCN(CCCc3ccccc3)C(CCO)C2)ccc1OC (centres undefined),-29%,-17%,-28%,-40%,2%,-2
COc1ccccc1N1CCN(C(=O)C2CCCN(S(=O)(=O)c3ccc4c(c3)CCCN4C(C)=O)C2)CC1 (centres undefined),8.2µM*,?,8.2µM*,23%,7.9µM*,13
COc1ccc(C(=O)/C=C/Nc2c(C)n(C)n(-c3ccccc3)c2=O)cc1OC,23µM*,?,16µM*,-40%,5%,-11
COc1ccc(N(CC(=O)N2CCCCC2)S(=O)(=O)c2ccc(OC)c(OC)c2)cc1,-5%,·,-4%,·,·,·
CCC1=Nc2cc(C(=O)O)ccc2Sc2ccccc21,0%,0%,-9%,15%,1%,19
Cc1cc(C(=O)CSc2ncccn2)c(C)n1-c1cccc(F)c1,-7%,?,?,3%,-18%,-3
Clc1cccc(Cc2c(-c3ccccc3)nc3ccc(Cl)cn23)c1,?,·,?,·,·,53
Cc1nnc(NC(=O)CCN2C(=O)C3CC=CCC3C2=O)s1 (centres undefined),-8%,·,8%,·,·,8
COC(=O)c1ccccc1NC(=O)c1cn2c3c(ccc(Cl)c3c1=O)OC(C)C2 (centres undefined),6%,·,1%,·,·,·
